The source of these data is the supplement of paper PMC8007513.

Where a name gives a salt, the structure may show the parent alone. ± gives the standard error. Out of some 1,300 compounds screened, about 75 (6%) showed an effect of 50% or more. The full list was thinned out, with strong results kept by preference.

The subject of the experiment is Trichoderma virens ATCC 9645. In words: growth yield (OD600) relative to untreated control; higher = less growth inhibition. As to conditions: compound concentration: 100 uM. The essentials: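 Trichoderma virens ATCC 9645 spores from 7-day potato dextrose agar plates were suspended in potato dextrose broth at 15,000 spores ml^−1. Aliquots of 100 μl with library compounds at 100 μM final, with or without a co-applied biocide at 200 ng ml^−1, were grown in 96-well plates at 30 °C. OD600 was read at 40 h and 72 h on a BioTek EL800. Growth is expressed relative to the control without either agent, as means of duplicate screens.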

For the molecule `CN(C)CCOc1ccc(/C(=C(/CCCl)c2ccccc2)c2ccccc2)cc1` [Toremifene], the growth yield stood at 3.81 ± 0.32% (40 h) and 2.73 ± 0.21% (72 h).

`CCCCOc1ccc(OCCCN2CCOCC2)cc1` [Pramoxine hydrochloride] had a growth yield (40 h) of 89.6 ± 1.9% and a growth yield (72 h) of 90.5 ± 2.2%.

As for `CN1CCCN=C1/C=C/c1cccc(O)c1` [Oxantel pamoate], the growth yield by setting is: (40 h) 93.4 ± 0.64%; (72 h) 99.8 ± 1.1%.

As for `CC/C(=C(\c1ccccc1)c1ccc(OCCN(C)C)cc1)c1ccccc1` [Tamoxifen citrate], the growth yield is, setting by setting: (40 h) 1.11 ± 0.48%; (72 h) 1.26 ± 0.21%.

In turn, `CN(C)/N=N/c1[nH]cnc1C(N)=O` [Dacarbazine] yielded a growth yield (40 h) of 95.6 ± 1.9% and a growth yield (72 h) of 98 ± 3.4%.

Take `N=C(N)NC(=N)NCCc1ccccc1` [Phenformin hydrochloride]: the growth yield runs as follows: (40 h) 96.9 ± 1.9%; (72 h) 91.5 ± 2.7%.

Turning to `Nc1nc2c(ncn2COCCO)c(=O)[nH]1` [Acyclovir], the growth yield was 103.7 ± 0.48% (40 h) and 101 ± 1.7% (72 h).

Regarding `COC(=O)CCc1ccc(OCC(O)CNC(C)C)cc1` (stereo not given) [Esmolol hydrochloride], the growth yield by setting is: (40 h) 105 ± 4.6%; (72 h) 100 ± 1.5%.

Consider `CC(=O)OC[C@H]1O[C@@H]([S-])[C@H](OC(C)=O)[C@@H](OC(C)=O)[C@@H]1OC(C)=O.CCP(CC)CC.[Au+]` [Auranofin], for which the growth yield runs as follows: (40 h) 25.6 ± 2.1%; (72 h) 33 ± 2%.

`CN(C)CCCN1c2ccccc2Sc2ccccc21` [Promazine hydrochloride]: the growth yield reads like this: (40 h) 91.33 ± 0.16%; (72 h) 95.6%.

As for `CCOC(=O)C1=C(COCCN)NC(C)=C(C(=O)OC)C1c1ccccc1Cl` (stereo not given) [Amlodipine], the growth yield reads like this: (40 h) 105 ± 12%; (72 h) 113 ± 11%.

Consider `CCOc1ccccc1OCC1CNCCO1` (stereo not drawn) [Viloxazine hydrochloride], for which the growth yield reads like this: (40 h) 99.6 ± 1.8%; (72 h) 96.4 ± 1.4%.

`O=C(CCCN1CCC(O)(c2ccc(Br)cc2)CC1)c1ccc(F)cc1` [Bromperidol] showed a growth yield (40 h) of 104.4 ± 0.48% and a growth yield (72 h) of 105.4 ± 0.1%.

With `N=C(N)c1ccc(OCCCCCOc2ccc(C(=N)N)cc2)cc1` [Pentamidine isethionate], the growth yield reads like this: (40 h) 1.91 ± 0.95%; (72 h) 1.78 ± 0.52%.

Regarding `Clc1ccc(COC(Cn2ccnc2)c2ccc(Cl)cc2Cl)c(Cl)c1` (stereo not given) [Miconazole], the growth yield by setting is: (40 h) 1.43 ± 1.1%; (72 h) 1.47 ± 0.63%.

`CCN1CCCC(OC(=O)C(c2ccccc2)c2ccccc2)C1` (stereo not drawn) [Piperidolate hydrochloride]: the growth yield was found to be 106 ± 0.79% (40 h) and 105 ± 1.8% (72 h).

As to `CCC1(c2ccccc2)NC(=O)N(C)C1=O` (stereo not given) [Mephenytoin], the growth yield by setting is: (40 h) 110 ± 4.9%; (72 h) 102 ± 4.5%.

On to `COc1cc2nc(N(C)CCCNC(=O)C3CCCO3)nc(N)c2cc1OC` (stereo not given) [Alfuzosin hydrochloride], for which the growth yield came to 104.7 ± 0.79% (40 h) and 105 ± 3.6% (72 h).

For the molecule `CCOC(=O)/C=C(C)/C=C/C=C(C)/C=C/c1c(C)cc(OC)c(C)c1C` [Etretinate], the growth yield reads like this: (40 h) 110 ± 6.3%; (72 h) 107 ± 5.5%.

Turning to `N=C(N)N1CCc2ccccc2C1` [Debrisoquin sulfate], the growth yield by setting is: (40 h) 97.5 ± 1.3%; (72 h) 101.8 ± 0.52%.

As for `O=C(NCCO[N+](=O)[O-])c1cccnc1` [Nicorandil], the growth yield runs as follows: (40 h) 102.9 ± 0.32%; (72 h) 102 ± 4.2%.

Regarding `CCn1cc(C(=O)O)c(=O)c2cnc(N3CCCC3)nc21` [Piromidic acid], the growth yield reads like this: (40 h) 90.5 ± 5.7%; (72 h) 92.1 ± 4%.

Consider `Cc1cccc(C)c1NC(=O)CN1CCN(CCCC(c2ccc(F)cc2)c2ccc(F)cc2)CC1` [Lidoflazine], for which the growth yield reads like this: (40 h) 95.6 ± 1.3%; (72 h) 114 ± 3%.

For `CCCCCCCN(CC)CCCC(O)c1ccc(NS(C)(=O)=O)cc1` (stereo not given) [Ibutilide fumarate], the growth yield is 100 ± 2.9% (40 h) and 101 ± 2.5% (72 h).

Take `Cn1c(=O)c2c(ncn2CC(=O)O)n(C)c1=O` [Acefylline]: the growth yield came to 96.6 ± 1.9% (40 h) and 95.12 ± 0.94% (72 h).

`CC(C)NC[C@H](O)COc1ccc(CC(N)=O)cc1` [(S)-(-)-Atenolol]: the growth yield (40 h) came out at 100 ± 1.6% and the growth yield (72 h) was 101 ± 1.5%.

Consider `CC(=O)OCC(=O)[C@@]1(O)[C@H](C)C[C@H]2[C@@H]3CCC4=CC(=O)C=C[C@]4(C)[C@@]3(F)[C@@H](O)C[C@@]21C` [Dexamethasone acetate], for which the growth yield is, setting by setting: (40 h) 102 ± 4%; (72 h) 103 ± 3.7%.

As for `CN(C/C=C/c1ccccc1)Cc1cccc2ccccc12` [Naftifine hydrochloride], the growth yield by setting is: (40 h) 15.6 ± 1.6%; (72 h) 55.5 ± 4.3%.

As to `COc1cc2ncnc(Nc3ccc(F)c(Cl)c3)c2cc1OCCCN1CCOCC1` [Gefitinib], the growth yield came out at 7.47 ± 0.16% (40 h) and 6.29% (72 h).

For `O=C(O)CCC(=O)Nc1ccc(S(=O)(=O)Nc2nccs2)cc1` [Succinylsulfathiazole], the growth yield reads like this: (40 h) 94.7 ± 3.5%; (72 h) 93.9 ± 2.6%.

For the molecule `CN[C@@H]1[C@H](O[C@H]2[C@H](O[C@H]3[C@H](O)[C@@H](O)[C@H](N=C(N)N)[C@@H](O)[C@@H]3N=C(N)N)O[C@@H](C)[C@]2(O)C=O)O[C@@H](CO)[C@H](O)[C@H]1O` [Streptomycin sulfate], the growth yield reads like this: (40 h) 103 ± 1.3%; (72 h) 104.35 ± 0.1%.

Turning to `COc1ccc(OC)c(C(O)CNC(=O)CN)c1` (stereo not given) [Midodrine hydrochloride], the growth yield was 101.8 ± 0.16% (40 h) and 105 ± 0.73% (72 h).

In the case of `CC1(C)O[C@@H]2C[C@H]3[C@@H]4CCC5=CC(=O)C=C[C@]5(C)[C@H]4[C@@H](O)C[C@]3(C)[C@]2(C(=O)CO)O1` [Desonide], the growth yield runs as follows: (40 h) 109 ± 11%; (72 h) 98.7 ± 6.6%.

`O=C(O)/C=C/c1ccc(Cn2ccnc2)cc1` [Ozagrel hydrochloride]: the growth yield runs as follows: (40 h) 110 ± 9.5%; (72 h) 106 ± 5.1%.

For `CC[C@H]1OC(=O)C[C@@H](O)[C@H](C)[C@@H](O[C@@H]2O[C@H](C)[C@@H](O[C@H]3C[C@@](C)(O)[C@@H](O)[C@H](C)O3)[C@H](N(C)C)[C@H]2O)[C@@H](CC=O)C[C@@H](C)C(=O)/C=C/C(C)=C/[C@@H]1CO[C@@H]1O[C@H](C)[C@@H](O)[C@@H](OC)[C@H]1OC` [Tylosin], the growth yield amounted to 95.94 ± 0.32% (40 h) and 94.2 ± 1.9% (72 h).

`C/C(=C(\CCOP(=O)(O)O)SC(=O)c1ccccc1)N(C=O)Cc1cnc(C)nc1N` [Benfotiamine]: the growth yield is, setting by setting: (40 h) 99.75 ± 0.64%; (72 h) 96.38 ± 0.1%.

As to `CNCC(O)c1ccc(OC(=O)C(C)(C)C)c(OC(=O)C(C)(C)C)c1` (stereo not drawn) [Dipivefrin hydrochloride], the growth yield worked out at 99.28 ± 0.79% (40 h) and 100.2 ± 0.94% (72 h).

Take `CC(=O)N[C@@H](CC(=O)N[C@@H](CCC(=O)O)C(=O)O)C(=O)O` [Spaglumic acid]: the growth yield reads like this: (40 h) 101 ± 3.5%; (72 h) 99.5 ± 1.4%.

Molecule `CC(C(=O)O)c1ccc(-c2ccccc2)c(F)c1` (stereo not given) [Flurbiprofen] gave a growth yield (40 h) of 72.9 ± 3% and a growth yield (72 h) of 86.5 ± 3.9%.

Take `CCCCc1ccc2[nH]c(NC(=O)OC)nc2c1` [Parbendazole]: the growth yield was determined as 53.4 ± 1.9% (40 h) and 95.9 ± 10% (72 h).

Regarding `NC(N)=Nc1nc(CSCC/C(N)=N/S(N)(=O)=O)cs1` [Famotidine], the growth yield by setting is: (40 h) 103 ± 1.9%; (72 h) 101 ± 1.3%.

As to `CCCCOc1ccc(CC(=O)NO)cc1` [Bufexamac], the growth yield by setting is: (40 h) 94.2 ± 1.1%; (72 h) 88.1 ± 2.9%.

In the case of `COc1ccc2[nH]c([S+]([O-])Cc3ncc(C)c(OC)c3C)nc2n1` (stereo not drawn) [Tenatoprazole], the growth yield was found to be 98.8 ± 4.8% (40 h) and 102 ± 1.6% (72 h).

`Clc1ccccc1C(c1ccccc1)(c1ccccc1)n1ccnc1` [Clotrimazole]: the growth yield was determined as 2.38 ± 1.8% (40 h) and 1.89 ± 1.1% (72 h).

In turn, `O=C(O)Cc1sc(-c2ccccc2)nc1-c1ccc(Cl)cc1` [Fentiazac] displayed a growth yield (40 h) of 63.1 ± 4.3% and a growth yield (72 h) of 88.8 ± 4.9%.
